Records with an inconclusive call do not appear. Active and inactive are the calls of the source.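 How the source made its calls, unless noted: active means percent response above a set limit, the screen-wide mean plus 3 SD (cut at about 130% in these data); inactive means the rest.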

Experiment [1] is described as follows: yeast TOR pathway RPL19A-GFP modulators, primary screen, cell-based, S. cerevisiae, multiplex flow cytometry (AID 1862; in the data active means percent of DMSO control GFP below about 86%;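 further: lower values mimic rapamycin by blocking the RPL19A rise seen in DMSO cells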). The settings on record: S. cerevisiae RPL19A-GFP strain, flow cytometry fluorescence, 3 h; at 10 µM; stronger effect = lower value. A general note: Flow cytometry measures light scatter and fluorescence of single cells or particles in a stream.
Experiment [2] can be described thus: modulators of MEP2-GFP levels in yeast, primary screen, S. cerevisiae, multiplex flow cytometry (AID 1867;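 active means GFP response, as percent of the DMSO control, above the screen-wide mean plus 3 SD, about 139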;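 further: median GFP channel fluorescence of barcode-gated MEP2-GFP cells measured by flow cytometry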). The settings on record: S. cerevisiae MEP2-GFP strain, 3 h, at 10 µM, stronger effect = higher value, 100% means same as DMSO wells.
Experiment [3] is described as follows: modulators of CIT2-GFP expression in yeast, primary screen, S. cerevisiae, GFP fusion, multiplex flow cytometry (AID 1870).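 Further: barcoded CIT2-GFP strain pooled with four other GFP strains with rapamycin as positive control; median GFP fluorescence per well over plate mean of DMSO wells so 100% = DMSO.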 The settings on record: 3 h, at 10 µM, stronger effect = higher value.
A short description of experiment [4]: modulators of LAP4-GFP expression in yeast, primary screen, S. cerevisiae, multiplex flow cytometry (AID 1873;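 active means GFP signal, as percent of the solvent control, above the screen mean plus 3 SD, about 149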). Particulars: 3 h, at 10 µM, stronger effect = higher value.
A short description of experiment [5]: modulators of AGP1-GFP expression in yeast TOR pathway, primary screen, cell-based, multiplex flow cytometry, S. cerevisiae (AID 1887;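 active means GFP signal above the screen-wide mean plus 3 SD, that is over about 124.5% of the solvent control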;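 further: AGP1-GFP fusion strain of S. cerevisiae within a five-strain barcoded multiplex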). Particulars: 3 h, at 10 µM, stronger effect = higher value.
Experiment [6] in a line: inhibitors of CD8+ T cell-vesicle binding, pilot screen, LFA-1/ICAM-1 modulator project, MLPCN validation set, flow cytometry (AID 2523;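 active means response below a set limit, under 55% cells CD8-positive and vesicle-bound, and CD8 cells' 90th-percentile brightness under 279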;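 on vesicle binding response: mean PE anti-B7-1 fluorescence of CD8+ cells relative to row control; 100% = QL9-loaded vesicles with DMSO vehicle in the same plate row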). Particulars: 2C mouse CD8+ T cells, at 7 µM, stronger effect = lower value; double positive events: measured here: CD8+/vesicle+ event percentage.
The target of experiment [7] is Integrin beta-1 (Homo sapiens) + Integrin alpha-4 (Homo sapiens) (UniProt P13612+P05556). The experiment is described as follows: inhibition of HUTS-21 binding to VLA-4, pilot screen, VLA-4 allosteric modulator project, U937 cells, HUTS-21 mAb, flow cytometry, validation set (AID 2674;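 active means inhibition above 50%, about 3 SD of the validation set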;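 further: antibody binding induced by the VLA-4 ligand LDV present at three times its Kd; 0% = LDV ligand with antibody and no compound and 100% = antibody without LDV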). Particulars: HUTS-21 LIBS mAb binding, at 6.7 µM, stronger effect = higher value, binding induced by LDV ligand.

A short description of experiment [8]: superoxide lowering in aged yeast cells, pilot screen, validation compound set (AID 2706;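 active means superoxide response below 65% of plate, a cut near 3 SD across the whole screen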;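 further: yeast exposed to compound for one week at 30 degrees C before staining; 100% = mean of all compound wells on the same plate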). Particulars: S. cerevisiae aging, superoxide DHE fluorescence; at 10 µM; stronger effect = lower value.
For experiment [9], the target named is Beta-adrenergic receptor kinase 1 (Homo sapiens) (UniProt P25098). Description: GRK2 binders displacing RNA aptamer, biochemical, validation, human GRK2, bead flow cytometry (AID 488806;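 active means aptamer binding inhibition above 30%, about 3 SD of noise from non-fluorescent compounds; inactive means inhibition at or below 30%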). Particulars: bead-bound GRK2, FAM-aptamer displacement, at 10 µM, stronger effect = higher value.
The target in experiment [10] is Beta-2 adrenergic receptor (Homo sapiens) (UniProt P07550). The experiment is described as follows: beta2AR agonists driving receptor internalization, pilot screen, cell-based, FAP fluorogen, flow cytometry, validation set (AID 504459;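 active means percent response above 42, roughly 3 SD of non-fluorescent test compounds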;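 further: agonist-driven loss of surface beta2AR via internalization measured by FAP dye flow cytometry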). The settings on record: Am2.2-beta2AR cells, FAP surface receptor flow cytometry; at 10 µM; stronger effect = higher value.
Experiment [11] addresses AP-2 complex subunit beta (Homo sapiens) (UniProt P63010). Description: inhibitors of arrestin peptide binding to AP2, pilot screen, biochemical, validation set, GST-AP2 beads, flow cytometry (AID 504541;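 active means inhibition above 54%, about 3 SD of non-fluorescent compounds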;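 further: AP2 carries R879A mutation and is captured from E. coli lysate; bead-bound FITC arrestin peptide fluorescence measuring arrestin peptide binding to AP2; 0% = DMSO wells and 100% = excess unlabeled arrestin peptide control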). Particulars: FITC arrestin peptide, at 10 µM, stronger effect = higher value, AP2 beta2 appendage fragment, R879A mutant.
Experiment [12] in a line: yeast V-ATPase proton transport modulators, S. cerevisiae, pHLuorin, HTS validation (AID 504600; in the data active means response above about 15%;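 further: plate controls were DMSO for no effect and reference compound for full effect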). The settings on record: S. cerevisiae pHLuorin cytosolic pH, at 10 µM, stronger effect = higher value.
Experiment [13] relates to anti-desmoglein-3 scFv antibody binding to human DSG3. Description: inhibitors of anti-DSG3 scFv binding to DSG3, pilot screen, biochemical, validation compound set, bead-based, flow cytometry (AID 588368;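 active means binding below the plate cutoff, the plate median minus 3 SD, with a reading above zero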;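 further: signal is the median channel fluorescence of bead-bound GFP antibody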). Particulars: Protein G beads, DSG3-Fc, scFv-GFP binding, at 10 µM, stronger effect = lower value.
Experiment [14] can be described thus: inhibitors of fungal efflux pumps CDR1, CDR2, MDR1, pilot screen, validation compound set, multiplex, phenotypic (AID 588506;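 active means efflux inhibition above 0.42, the validation set average plus 4 SD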;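 further: Nile Red retained in cells so higher fluorescence means more efflux inhibition; 0 = negative control wells and 1 = enniatin B 25 µM full block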). The settings on record: S. cerevisiae pump-expressing triplex, Nile Red efflux flow cytometry; at 10 µM; stronger effect = higher value; the pumps come from Candida albicans.
For experiment [15], the target named is ATP-binding cassette sub-family B member 6 (Homo sapiens) (UniProt Q9NP58). Description: ABCB6 transporter inhibitors, pilot screen, K562-ABCB6 cells, flow cytometry, validation set (AID 588550;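 active means inhibition above the screen-wide mean plus 3 SD, about 51%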;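 further: 0% = DMSO wells and 100% = benzethonium chloride 70 µM positive control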). Particulars: K562-ABCB6 porphyrin accumulation, 1 h, at 10 µM, stronger effect = higher value.
Experiment [16] can be described thus: promoters of myeloid differentiation in arrested cells, primary screen, cell-based, GFP/MAC1 double positive, flow cytometry, validation set (AID 588685;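 active means differentiation response of at least 50%, scaled between solvent and reference control, from cells with both markers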;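 further: compound exposure lasts four days before antibody staining and flow analysis; 0% = DMSO wells and 100% = 5 µM fulvestrant positive control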). Particulars: ER-HoxA9 marrow cells, stronger effect = higher value, normalized: vehicle 0, fulvestrant 100.

Chain of ATP-binding cassette sub-family B member 6 (Homo sapiens) (Q9NP58 whole entry, looked up): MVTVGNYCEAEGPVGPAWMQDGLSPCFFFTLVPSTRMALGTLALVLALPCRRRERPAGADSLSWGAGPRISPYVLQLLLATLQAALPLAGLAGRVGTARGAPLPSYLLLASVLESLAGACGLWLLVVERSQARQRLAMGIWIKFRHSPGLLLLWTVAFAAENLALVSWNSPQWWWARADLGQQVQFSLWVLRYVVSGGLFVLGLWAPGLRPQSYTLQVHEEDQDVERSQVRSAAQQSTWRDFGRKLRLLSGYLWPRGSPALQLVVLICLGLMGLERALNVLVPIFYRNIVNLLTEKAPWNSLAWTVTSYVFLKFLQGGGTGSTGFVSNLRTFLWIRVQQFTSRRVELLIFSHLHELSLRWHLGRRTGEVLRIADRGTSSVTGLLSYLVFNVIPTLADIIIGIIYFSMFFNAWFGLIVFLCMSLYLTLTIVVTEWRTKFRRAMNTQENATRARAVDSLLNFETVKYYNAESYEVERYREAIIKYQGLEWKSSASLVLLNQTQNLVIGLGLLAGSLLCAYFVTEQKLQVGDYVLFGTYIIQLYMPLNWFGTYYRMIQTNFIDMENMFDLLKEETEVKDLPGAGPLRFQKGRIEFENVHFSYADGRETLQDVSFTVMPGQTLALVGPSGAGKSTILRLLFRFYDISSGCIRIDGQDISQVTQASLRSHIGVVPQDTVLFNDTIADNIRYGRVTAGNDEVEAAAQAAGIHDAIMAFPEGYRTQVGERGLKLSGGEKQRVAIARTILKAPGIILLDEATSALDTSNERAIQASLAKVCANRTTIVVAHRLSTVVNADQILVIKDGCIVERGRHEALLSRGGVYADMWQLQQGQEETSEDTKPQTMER
Chain of Integrin beta-1 (Homo sapiens) + Integrin alpha-4 (Homo sapiens) (P05556 whole entry, looked up): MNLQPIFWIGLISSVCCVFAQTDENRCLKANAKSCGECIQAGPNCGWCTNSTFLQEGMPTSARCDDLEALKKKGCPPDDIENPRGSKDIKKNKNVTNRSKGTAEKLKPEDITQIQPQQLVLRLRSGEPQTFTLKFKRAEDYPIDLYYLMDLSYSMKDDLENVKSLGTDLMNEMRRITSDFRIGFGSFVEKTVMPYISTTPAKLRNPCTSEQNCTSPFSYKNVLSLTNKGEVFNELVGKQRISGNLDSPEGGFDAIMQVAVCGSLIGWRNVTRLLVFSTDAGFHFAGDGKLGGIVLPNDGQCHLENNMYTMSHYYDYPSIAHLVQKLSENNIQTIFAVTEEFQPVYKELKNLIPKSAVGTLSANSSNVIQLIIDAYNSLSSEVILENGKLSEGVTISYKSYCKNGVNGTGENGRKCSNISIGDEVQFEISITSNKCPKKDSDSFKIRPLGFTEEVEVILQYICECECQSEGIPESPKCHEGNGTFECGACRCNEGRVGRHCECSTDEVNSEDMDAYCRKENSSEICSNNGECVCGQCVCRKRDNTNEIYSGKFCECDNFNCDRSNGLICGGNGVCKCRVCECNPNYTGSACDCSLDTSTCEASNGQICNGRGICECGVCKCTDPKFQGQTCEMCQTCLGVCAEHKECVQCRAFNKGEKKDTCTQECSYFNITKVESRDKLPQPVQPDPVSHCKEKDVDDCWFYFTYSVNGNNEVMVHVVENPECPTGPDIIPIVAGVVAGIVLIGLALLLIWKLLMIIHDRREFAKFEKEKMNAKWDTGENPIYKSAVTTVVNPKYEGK
Chain of Integrin beta-1 (Homo sapiens) + Integrin alpha-4 (Homo sapiens) (P13612 whole entry, looked up): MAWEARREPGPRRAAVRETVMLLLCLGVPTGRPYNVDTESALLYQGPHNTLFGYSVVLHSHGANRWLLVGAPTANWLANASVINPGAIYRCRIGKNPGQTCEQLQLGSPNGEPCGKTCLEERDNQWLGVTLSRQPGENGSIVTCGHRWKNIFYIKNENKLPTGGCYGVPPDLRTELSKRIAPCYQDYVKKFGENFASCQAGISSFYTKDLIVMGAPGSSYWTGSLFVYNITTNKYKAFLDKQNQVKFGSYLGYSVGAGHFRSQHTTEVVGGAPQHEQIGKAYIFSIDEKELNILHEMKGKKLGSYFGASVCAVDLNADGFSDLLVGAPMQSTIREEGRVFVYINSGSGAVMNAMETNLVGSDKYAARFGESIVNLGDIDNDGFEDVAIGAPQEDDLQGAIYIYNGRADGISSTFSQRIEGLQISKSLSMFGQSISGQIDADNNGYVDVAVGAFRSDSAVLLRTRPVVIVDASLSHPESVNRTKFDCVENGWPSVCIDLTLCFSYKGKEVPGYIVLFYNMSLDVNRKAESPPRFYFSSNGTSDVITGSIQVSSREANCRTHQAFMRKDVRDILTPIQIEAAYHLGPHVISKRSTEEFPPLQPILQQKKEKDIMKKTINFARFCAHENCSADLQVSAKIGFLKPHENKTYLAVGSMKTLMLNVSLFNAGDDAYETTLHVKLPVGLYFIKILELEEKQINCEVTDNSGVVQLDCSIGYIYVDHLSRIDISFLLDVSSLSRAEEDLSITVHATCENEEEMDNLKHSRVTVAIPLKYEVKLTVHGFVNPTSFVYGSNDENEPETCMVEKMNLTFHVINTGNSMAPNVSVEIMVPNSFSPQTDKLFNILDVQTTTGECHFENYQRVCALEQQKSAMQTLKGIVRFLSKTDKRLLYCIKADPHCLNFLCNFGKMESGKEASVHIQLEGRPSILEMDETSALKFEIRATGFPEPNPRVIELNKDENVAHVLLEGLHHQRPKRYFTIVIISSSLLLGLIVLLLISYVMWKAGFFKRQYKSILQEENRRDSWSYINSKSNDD
Chain of Beta-adrenergic receptor kinase 1 (Homo sapiens) (P25098 whole entry, looked up): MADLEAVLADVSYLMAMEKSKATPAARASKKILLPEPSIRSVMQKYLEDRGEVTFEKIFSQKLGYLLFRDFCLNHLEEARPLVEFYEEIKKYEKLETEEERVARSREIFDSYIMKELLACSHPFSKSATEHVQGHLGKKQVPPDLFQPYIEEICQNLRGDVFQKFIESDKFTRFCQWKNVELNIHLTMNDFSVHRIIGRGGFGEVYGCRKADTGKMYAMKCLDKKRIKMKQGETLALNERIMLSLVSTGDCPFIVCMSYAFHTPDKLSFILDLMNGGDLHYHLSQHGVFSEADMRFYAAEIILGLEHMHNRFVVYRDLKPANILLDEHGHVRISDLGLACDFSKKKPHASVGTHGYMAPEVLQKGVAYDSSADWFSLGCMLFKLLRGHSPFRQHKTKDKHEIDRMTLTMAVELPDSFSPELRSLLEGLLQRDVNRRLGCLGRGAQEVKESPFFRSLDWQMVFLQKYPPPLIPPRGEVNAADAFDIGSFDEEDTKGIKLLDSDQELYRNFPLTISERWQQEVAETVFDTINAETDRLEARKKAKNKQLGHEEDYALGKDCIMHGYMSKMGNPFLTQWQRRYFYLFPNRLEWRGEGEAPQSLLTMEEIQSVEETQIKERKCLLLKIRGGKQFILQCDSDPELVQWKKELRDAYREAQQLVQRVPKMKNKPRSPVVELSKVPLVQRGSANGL
Chain of AP-2 complex subunit beta (Homo sapiens) (P63010 whole entry, looked up, the tested form may be a part, one chain of several): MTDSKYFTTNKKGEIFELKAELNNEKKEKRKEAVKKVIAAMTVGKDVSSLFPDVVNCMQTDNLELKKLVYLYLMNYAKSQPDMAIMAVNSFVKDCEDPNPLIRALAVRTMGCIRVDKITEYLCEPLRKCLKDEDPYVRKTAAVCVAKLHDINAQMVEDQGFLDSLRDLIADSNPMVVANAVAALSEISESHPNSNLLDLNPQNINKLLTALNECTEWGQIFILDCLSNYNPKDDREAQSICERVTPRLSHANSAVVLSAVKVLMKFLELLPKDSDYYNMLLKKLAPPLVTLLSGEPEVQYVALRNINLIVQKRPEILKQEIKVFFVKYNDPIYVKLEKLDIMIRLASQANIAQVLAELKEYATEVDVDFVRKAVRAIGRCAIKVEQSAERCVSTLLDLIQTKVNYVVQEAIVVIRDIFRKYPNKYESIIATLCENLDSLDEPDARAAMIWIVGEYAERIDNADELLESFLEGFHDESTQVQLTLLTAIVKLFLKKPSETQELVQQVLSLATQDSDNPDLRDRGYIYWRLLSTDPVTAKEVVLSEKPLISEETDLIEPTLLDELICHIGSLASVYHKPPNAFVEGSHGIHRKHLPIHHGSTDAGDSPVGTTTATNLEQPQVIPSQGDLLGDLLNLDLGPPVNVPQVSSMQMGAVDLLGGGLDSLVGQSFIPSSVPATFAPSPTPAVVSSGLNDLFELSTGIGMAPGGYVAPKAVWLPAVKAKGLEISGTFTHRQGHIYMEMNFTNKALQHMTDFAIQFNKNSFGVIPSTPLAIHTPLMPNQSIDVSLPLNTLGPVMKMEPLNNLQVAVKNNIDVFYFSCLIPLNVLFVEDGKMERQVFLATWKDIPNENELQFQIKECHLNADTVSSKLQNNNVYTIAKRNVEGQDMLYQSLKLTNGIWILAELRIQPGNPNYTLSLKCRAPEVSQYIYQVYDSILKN
Chain of Beta-2 adrenergic receptor (Homo sapiens) (P07550 whole entry, looked up): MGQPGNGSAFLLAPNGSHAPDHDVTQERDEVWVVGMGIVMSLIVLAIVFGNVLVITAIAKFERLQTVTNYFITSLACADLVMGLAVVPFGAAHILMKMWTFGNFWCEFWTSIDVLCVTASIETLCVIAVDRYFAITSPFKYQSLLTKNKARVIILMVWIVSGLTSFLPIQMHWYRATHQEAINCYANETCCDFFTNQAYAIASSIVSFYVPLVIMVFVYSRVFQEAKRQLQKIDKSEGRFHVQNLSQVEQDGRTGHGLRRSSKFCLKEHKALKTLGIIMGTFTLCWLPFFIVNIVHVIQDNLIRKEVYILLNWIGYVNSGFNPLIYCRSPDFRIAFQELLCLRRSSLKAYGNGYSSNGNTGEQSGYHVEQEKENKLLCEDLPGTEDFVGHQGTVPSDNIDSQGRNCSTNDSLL

On to `CCc1cc2c(=O)c(-c3nc(C)cs3)c(CCCC(=O)O)oc2cc1O`, for which the percent of DMSO control GFP in [1] is 103% (inactive). Moreover, the GFP response vs DMSO in [2] is 108% (inactive); in experiment [4], 98% (inactive). Also, the percent response of DMSO control in [3] is 102% (inactive). The GFP response, % of DMSO in [5] was 100% (inactive). Also, the double positive events in [6] was found to be 54.4%. In experiment [6], the vesicle binding response was 39.1% (active). For the same compound, the inhibition is 1.62% (inactive) in [7], -6.82% (inactive) in experiment [11] and -3% (inactive) in experiment [15]. For the same compound, the superoxide response (% of plate) in experiment [8] was 105% (inactive). Besides, the aptamer binding inhibition in experiment [9] is 2% (inactive). In addition, the response was -4.49% (inactive) in [10] and -0.76% (inactive) in experiment [12]. Also, in [13], the binding (% of control) was 114% (inactive). In experiment [14], the efflux inhibition (fraction of control) is -0.2 (inactive). The differentiation response in [16] was 2.2% (inactive).
`CCCN(CCC)C(=O)C(CCC(=O)O)NC(=O)c1ccccc1` (stereo not drawn): in experiment [1], the percent of DMSO control GFP is 98.8% (inactive). Also, the GFP response vs DMSO is 109% (inactive) in experiment [2] and 92% (inactive) in [4]. The percent response of DMSO control in experiment [3] is 95.4% (inactive). Besides, the GFP response, % of DMSO in experiment [5] was 94.5% (inactive). The compound also showed a double positive events in experiment [6] of 59.4%. The vesicle binding response in [6] was 977% (inactive). In addition, the inhibition is 7.85% (inactive) in experiment [7], -5.39% (inactive) in experiment [11] and -8% (inactive) in experiment [15]. Moreover, the superoxide response (% of plate) in experiment [8] was 94.3% (inactive). The aptamer binding inhibition in [9] is 7% (inactive). In addition, the figures for the response in experiment [10] and in [12] were -4.18% (inactive) and -4.29% (inactive), respectively. Further, the binding (% of control) in [13] was 99.8% (inactive). Moreover, the efflux inhibition (fraction of control) in [14] is -0.2 (inactive). In experiment [16], the differentiation response is 6.11% (inactive).
On to `COc1ccc(C(CC(=O)N2CCOCC2)C(C)C)cc1` (stereo not drawn), for which the percent of DMSO control GFP in experiment [1] is 100% (inactive). The results for the GFP response vs DMSO in experiment [2] and in experiment [4] were 99.6% (inactive) and 118% (inactive), respectively. Besides, the percent response of DMSO control in experiment [3] is 101% (inactive). Further, in experiment [5], the GFP response, % of DMSO was 106% (inactive). The compound further came in with a double positive events in experiment [6] of 55.7%. Besides, the vesicle binding response in [6] is 56.1% (inactive). For the same compound, the results for the inhibition in experiment [7], in experiment [11] and in experiment [15] were 2.3% (inactive), -2.4% (inactive) and 7% (inactive), respectively. The superoxide response (% of plate) in experiment [8] was 77.9% (inactive). The aptamer binding inhibition in experiment [9] is 3% (inactive). Also, the response is -9.06% (inactive) in experiment [10] and 1.44% (inactive) in experiment [12]. In [13], the binding (% of control) was 95.3% (inactive). In addition, the efflux inhibition (fraction of control) in [14] is -0.06 (inactive). For the same compound, the differentiation response in experiment [16] was -18.4% (inactive).
`CC(C)=CCC/C(C)=C/CC/C(C)=N/O`: in experiment [1], the percent of DMSO control GFP is 97.4% (inactive). In addition, the GFP response vs DMSO in experiment [2] was 115% (inactive); in experiment [4], 108% (inactive). Besides, the percent response of DMSO control in experiment [3] is 91% (inactive). Besides, the GFP response, % of DMSO in experiment [5] was 93.5% (inactive). Also, in [6], the double positive events came to 59.7%. The vesicle binding response in experiment [6] is 199% (inactive). For the same compound, the inhibition in experiment [7] was 6.4% (inactive); in experiment [11] it was -1.05% (inactive); in experiment [15], -63% (inactive). For the same compound, in experiment [8], the superoxide response (% of plate) was 97.4% (inactive). In experiment [9], the aptamer binding inhibition is 4% (inactive). The figures for the response in experiment [10] and in experiment [12] were 3.47% (inactive) and -1.49% (inactive), respectively. Moreover, the binding (% of control) in [13] is 103% (inactive). Further, the efflux inhibition (fraction of control) in [14] was 0.08 (inactive). The differentiation response in experiment [16] was -2.4% (inactive).

The inhibition is the relative decrease from the control value, in per cent.

The values are drawn from PubChem BioAssay.
